# In PubChem BioAssay (NCI):
# This is part of a sample that, as a whole, favours compounds with a hit. Of some 83,000 tested, about 20% had one in any assay.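 Single-concentration screen, 48 h exposure, 96-well plates. Endpoint: percent growth. Below 10 = active.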 A number with no mark means an inactive call. Activity calls are given as the source filed them.
# Test system: HL-60(TB) leukemia
# Test: NCI-60 one-dose screen, 48 h (100 = growth as untreated, 0 = no growth, -100 = all killed)
# Details: 10 µM unless noted
row,Compound,growth
1,CCN(CC)CCOC(=O)N1c2ccccc2Sc2ccccc21,88.1%
2,C=CCn1c(SCC(=O)Nc2ccc(C(=O)/C=C/c3cc(OC)c(OC)c(OC)c3)cc2)nnc1-c1cc(-c2ccc(Cl)cc2)nc2ccccc12,98.7%
3,COC1=C(C)C(=O)c2c(c(CCCl)c3n2CCC3OC(C)=O)C1=O (stereo not given),34.2%
4,COc1ccc(NC(=O)Nc2ccccc2CNc2nc(Nc3ccc(OCCN4CCCC4)cc3)ncc2Cl)cc1,-43.7% (active)
5,Nc1c(C(=O)Nc2cccc3cnccc23)sc2nc3c(cc12)C(=O)CCC3,60.2%
6,CC1(C)CC(=O)C2=C(C1)Nc1cc3c(cc1C2c1ccc(F)cc1)OCO3 (stereo not given),90.2%
7,Cn1ccc(=O)nc1,105%
8,O=C1C(N2CCOCC2)=C(I)C(=O)c2ncccc21,80.9%
9,Fc1cc2[nH]ncc2c2c3c(c(-c4cn[nH]c4)nc12)CCCC3,-13.2% (active)
10,Cc1ccc(C2=Nc3c(N)nc(N)nc3NC(c3cccc(Nc4ccnc5cc(C(F)(F)F)ccc45)c3)C2)cc1 (stereo not given),-11.3% (active)
11,Cn1c(COC(=O)NCCN2CCOCC2)nc2c(N3CCOCC3)nc(-c3ccccc3)nc21,-52.8% (active)
12,Nc1ccc(S(=O)(=O)Nc2ccsc2-c2nc(-c3ccccc3)no2)cc1,35.1%
13,COc1ccc(-c2cc(-c3cccnc3)nc3sc4c(N)c(C(C)=O)c(-c5ccccc5)nc4c23)cc1OC,78%
14,O=C(N/N=C/[C@H](O)[C@@H](O)[C@@H](O)[C@H](O)CO)c1ccc(NC(=O)c2cccnc2)cc1,101%
15,COc1cc2c(C#N)n3c(c2cc1OC)C(=O)C(c1ccccc1)Oc1ccccc1-3 (stereo not given),61.1%
16,COc1ccc2nc3ccccc3c(NCc3ccccc3)c2c1,8.18% (active)
17,COc1cc(C(=O)N2CCN(C(=O)c3ccco3)CC2)c(N)cc1OCc1ccccc1,99.8%
18,O=C(O)/C=C\C(=O)Nc1ccc2c(c1)Cc1cc(F)ccc1-2,100%
19,CC(=O)c1cc2c(N)c(C(=O)Nc3ccccn3)sc2nc1C,83.3%
20,Cn1cc(-c2cnn3c(N)c(Br)c([C@@H]4CCCNC4)nc23)cn1,21.2%

row,Compound,growth
1,CCOC(=O)CC1CSC(Nc2ccccc2)=N1 (stereo not given),102%
2,CC(C)(C)OC(=O)N1C=C/C(=C\Cn2cc(-c3ccccc3)nn2)CC1,75.7%
3,C=C1CC2(OC1=O)C(=O)N(C)c1ccc(I)cc12 (stereo not given),-56.5% (active)
4,C[n+]1c2ccccc2c(Nc2ccc(NS(=O)(=O)CCCCN=C(N)N)cc2)c2ccc(N)cc21,16.7%
5,Nc1ncc(C#Cc2cncc(NC(=O)c3cccc(C(F)(F)F)c3)c2)c2cccnc12,33.2%
6,Cc1cc(C)c(C=O)c(C)c1,84.1%
7,CNCCNc1nc2ccccc2c2c(=O)c3cccc(OC)c3sc12,26.5%
8,CC(C)CCSc1nc(N)nc2nc[nH]c12,76.7%
9,CC(=O)n1nc(C(=O)OC(C)(C)C)c2cc(F)c(F)cc21,103%
10,Cc1cc2c(cc1C)NC1=C(N2)OC(c2c3ccccc3cc3ccccc23)C1=O (stereo not given),2.98% (active)
11,COc1ccc(NC(=O)c2ccc(Nc3ncnc4[nH]c(C)c(C)c34)cc2)cc1,89.1%
12,O=C1C=CC(Nc2ccccc2[N+](=O)[O-])C1Nc1ccccc1[N+](=O)[O-] (stereo not given),25.1%
13,COc1cc(-c2nn(-c3ccc(NC(=O)Nc4ccc(Cl)c(Cl)c4)cc3)cc2-c2ccncc2)ccc1Cl,4.29% (active)
14,COc1cccc2cc(-c3cc4ccccc4[nH]3)/c(=N/C(=S)Nc3ccc(C)cc3)oc12,98.1%
15,O=C(COc1cccc(/C=C2\Cc3ccccc3C2=O)c1)c1ccc(Cl)cc1,94.2%
16,COC(=O)C(c1ccccc1)C(CC(=O)c1ccccc1)c1ccccc1 (stereo not given),92.5%
17,CCCCCn1c(=N)n(CC(O)COc2cccc(C)c2)c2ccccc21 (stereo not given),2.51% (active)
18,CCN(CC)CC(=O)Nc1c(C)ccc(N)c1C,74.2%
19,CCC(c1ccc(OC)cc1)C(CC)c1ccc(OCC[N+](C)(C)C)cc1 (stereo not given),-17.4% (active)
20,N#Cc1c(N)nc(Nc2nc3ccccc3[nH]2)nc1-c1ccc(Cl)cc1,106%
